High-throughput results from PubChem BioAssay.
This is a sample that favours compounds with a hit; in the whole collection about 7.4% have one here.
NPC1 promoter act – NPC1 promoter activation; Huh7 NPC1 promoter luciferase reporter, 24 h; Potency, µM (top dose mostly 9.22 µM), inactives show at the top dose activation, most hits filed as activators; 320,000 tested, 2.4% active; AID 485313; note: % of control where 0% means no effect; nearly all actives have a fitted effect of over 60% in size
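Stable NPC1-promoter luciferase Huh7 line; cpd (DMSO) 24 h, 37 °C, 5% CO2; Amplite luciferase reagent 10 min RT; luminescence readout. qHTS format.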
ELG1 genotoxic – induces genotoxicity in HEK293T cells with luciferase-tagged ELG1 | HEK293T ELG1-luciferase reporter, luminescence, 16 h | Potency, µM (top dose mostly 46 µM), for the others: at the top dose activity change, positive = activation, most hits filed as activators | 330,000 tested, 1.3% active; note: % of control where 0% means no effect; nearly all actives have a fitted effect of over 60% in size
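HEK293T cells expressing luciferase-tagged ELG1 were treated with compound or DMSO for 16 hr at 37°C. Luciferase activity was then read after 30 min with ONE-Glo at room temperature; rising signal flags genetic stress.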
SMN2 splice up – enhancers of SMN2 splice variant expression; HEK293 SMN2-luciferase splicing reporter, luminescence, 30-36 h; Potency, µM (titrated, usually from 46.1 µM), without a hit: top-dose activity change, positive = activation, usual class: activators; 210,000 tested, 2.8% active; AID 1458; note: % of control where 0% means no effect; nearly all actives have a fitted effect of over 55% in size
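HEK293 cells carry an SMN2 […]–luciferase reporter in which exon 7 inclusion puts luciferase in frame. Cells were plated 10-12 h before compound addition, then incubated 30-36 h at 37C. ONE-Glo luminescence was read; sodium butyrate at 4.5 mM final served as control.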
Rab9 promoter act – activates the Rab9 promoter; 320,000 tested, 2.8% active; AID 485297; Huh7 Rab9 promoter-luciferase reporter, luminescence, 24 h; Potency, µM (top dose mostly 9.22 µM), inactives show at the highest dose activation, negative = inhibition, actives largely listed as activators; note: % of control where 0% means no effect; nearly all actives have a fitted effect of over 60% in size
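Luciferase signal after 10 min detection reagent at ambient indicates Rab9 promoter upregulation; stably transfected Huh7 cells were treated 24 h with compound in DMSO at 37 °C, 5% CO2.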
FLuc modulator – counter-screen for miR-21 project: firefly luciferase inhibitors or activators | P08659 | purified FLuc, Km substrates, luminescence inhibition | Potency, µM (doses to about 57.5 µM), for inactives: top-dose activity change, negative = inhibition, actives largely listed as inhibitors | 360,000 tested, 6.9% active;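 note: plate controls were vehicle for no effect and reference inhibitor for full effect; nearly all actives have a fitted effect of over 55% in size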
Target sequence (P08659 whole entry, looked up): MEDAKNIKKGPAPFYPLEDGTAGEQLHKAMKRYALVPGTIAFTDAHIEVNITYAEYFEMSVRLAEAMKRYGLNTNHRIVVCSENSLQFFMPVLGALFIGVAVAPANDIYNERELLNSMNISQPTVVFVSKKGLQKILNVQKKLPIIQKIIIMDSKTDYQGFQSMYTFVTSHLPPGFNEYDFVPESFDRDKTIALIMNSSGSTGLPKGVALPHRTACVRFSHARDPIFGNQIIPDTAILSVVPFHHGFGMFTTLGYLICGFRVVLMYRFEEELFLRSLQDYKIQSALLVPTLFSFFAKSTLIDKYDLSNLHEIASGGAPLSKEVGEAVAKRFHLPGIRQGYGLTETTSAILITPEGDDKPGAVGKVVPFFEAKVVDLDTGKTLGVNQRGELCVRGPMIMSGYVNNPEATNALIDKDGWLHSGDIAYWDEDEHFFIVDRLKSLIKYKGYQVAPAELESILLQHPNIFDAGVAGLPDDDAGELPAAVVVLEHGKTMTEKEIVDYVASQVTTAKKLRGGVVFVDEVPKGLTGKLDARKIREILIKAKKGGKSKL
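Purified P. pyralis luciferase, 10 nM final, with Km-level 10 uM D-luciferin and 10 uM ATP in 50 mM Tris acetate pH 7.5, 10 mM Mg acetate, 0.01% Tween-20, 0.05% BSA; 6-point qHTS titration about 60 µM downward; luminescence read.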
An asterisk follows results filed as active; ? = inconclusive; / = no result given. Calls come from the whole dose curve; as a rule, active = well fitted curve in the direction sought with a large enough effect; inconclusive = small, poorly fitted or top-dose-only effect, or another doubt; inactive = no such curve, though single readings can be large; an effect the other way counts as inactive or inconclusive. Potency is the fitted concentration of half-maximal effect.

SMILES	NPC1 promoter act	ELG1 genotoxic	SMN2 splice up	Rab9 promoter act	FLuc modulator
Cc1cccc(C2C=C(c3ccc(F)cc3)Nc3nc4ccccc4n32)c1 (stereo not drawn)	/	/	/	/	5.36µM*
COCCNS(=O)(=O)c1ccc(-c2ccc(S(=O)(=O)NCCOC)cc2)cc1	?	?	20µM*	1µM*	4.26µM*
Oc1ccc(Nc2nc(-c3ccc(Cl)cc3)cs2)cc1	/	/	6.2%	/	/
CC1CCCCN1CCCNC(=O)c1cc(Sc2cccc(Cl)c2)nc2ccccc12 (stereo not drawn)	/	/	/	/	-0.9%
COc1ccccc1OCC(=O)Nc1cccc(N(C)S(C)(=O)=O)c1	12.5%	2.4%	14.1%	0.0%	16.9µM*
CNCc1ccccc1Sc1cc(O)ccc1O	7.4%	7.1%	-14.2%	-1.1%	9.53µM*
Cc1c(C(=O)NC2=NCCS2)oc2ccccc12	?	?	2.82µM*	?	3.01µM*
COc1cc(OC)c(C2CC(=O)N3CN(c4ccc(C)cc4)CSC3=C2C#N)cc1OC (stereo not drawn)	?	2.8%	6.7%	25.4%	15.1µM*
COc1ccc(C(=O)OCC#CCSc2nnc(-c3cccc4ccccc34)o2)cc1	15.8%	0.1%	/	-0.2%	7.9%
CS(=O)(=O)c1cnc(-c2ccccc2)nc1Sc1ccc(F)cc1	-5.1%	?	/	2.4%	-17.6%
COc1cccc(/C=C/C(=O)OCC(=O)Nc2cccc(S(=O)(=O)N(C)C)c2)c1	0.1%	21.8%	-20.6%	-7.1%	10.7µM*
O=C(NNc1c2ccccc2nc2ccccc12)c1ccc(O)cc1	0.9%	5.3%	-45.5%	8.3%	16.9µM*
Cc1ccc(C(=O)N2CCN(c3ccc(NC(=O)c4ccc(Br)o4)cc3)CC2)cc1	-4.9%	-25.8%	-86.7%	-2.2%	1.7%
O=C(c1ccccc1-c1nc(-c2ccccc2Cl)no1)N1CCOCC1	0.4%	2.5%	/	1.3%	2.5%
Cc1nc(Nc2ccc(C(=O)O)cc2)sc1-c1ccccc1	1.26µM*	?	/	?	0.169µM*
COc1ccccc1C(C)NCC(=O)Nc1ccccc1C(F)(F)F (stereo not drawn)	-0.5%	-4.5%	4.47µM*	6.4%	-9.3%
O=C(NCc1ccc(Cl)cc1)C1CCCN(c2ncnc3onc(-c4ccc(F)cc4)c23)C1 (stereo not drawn)	/	/	/	/	-10.6%
O=C(Nc1cc2c(cc1Cl)OCCCO2)c1ccco1	3.55µM*	?	14.1µM*	3.55µM*	10.7µM*
CCN(CC)c1ccc(C=Nc2cc(C)cc(C)c2)c(O)c1	1.0%	0.5%	-6.3%	8.2%	?
CCOC(=O)c1sc(Nc2nc3c(OC)cccc3s2)nc1C	?	?	?	?	6.75µM*
COc1ccc(-n2ncc3c(NCc4ccccn4)ncnc32)cc1	?	?	?	?	15.1µM*
CCc1ccc(NC(=O)CSc2ccc3nc(-c4ccc(OC)cc4)cn3n2)cc1	/	/	/	/	2.69µM*
COc1ccc2nc(C)cc(N/N=C/c3ccc(F)cc3)c2c1	-38.9%	-16.7%	/	-11.9%	16.9µM*
c1coc(-c2nc3ccccc3nc2-c2ccco2)c1	18.1%	1.5%	-12.7%	9.9%	?
COc1ccc(/C=C2\SC(=S)N(C(C(=O)O)c3ccccc3)C2=O)c(OC)c1 (stereo not drawn)	-3.7%	1.2%	/	-13.5%	23.9µM*
SMILES	NPC1 promoter act	ELG1 genotoxic	SMN2 splice up	Rab9 promoter act	FLuc modulator
Cc1ccc(Nc2nnc(SCc3cc(=O)n4ccsc4n3)s2)c(C)c1	-1.7%	-0.5%	-7.9%	14.1%	-1.6%
Cc1ccc(Cn2c(C)c(CNC3CCCCC3)c(C(=O)O)c2C)cc1	/	/	-4.5%	/	2.7%
COc1cc(/C=N/NC(=O)c2cc(-c3cccs3)nc3ccccc23)ccc1O	-2.1%	-1.2%	/	-0.7%	6.75µM*
O=C(NC(=S)Nc1ccc(Cl)cn1)C12CC3CC(CC(C3)C1)C2	?	7.3%	17.4%	?	10.7µM*
O=C(O)c1ccc(Nc2nc(-c3cccnc3)cs2)cc1	?	7.6%	/	?	5.36µM*
CN(C)c1nc(NCc2ccccc2)nc(N/N=C/c2ccc(Br)cc2)n1	-2.3%	6.8%	2.8%	-15.7%	-0.8%
CC(=O)c1ccc(Nc2nc(-c3cccnc3)cs2)cc1	4.0%	?	/	21.4%	?
CN1CCN(Cc2ccc(-c3ccc(Cl)cc3)o2)CC1	8.3%	?	?	17.4%	?
